Unmarked numbers belong to inactive results. Activity calls are given as the source filed them. Calls come from the whole dose curve; as a rule, active = well fitted curve in the direction sought with a large enough effect in the repeat runs; inconclusive = weak or mixed curves; inactive = flat fitted curve, though single readings scatter.
Test: qHTS assay to test for compound auto fluorescence at 590 nm (red) in HepG2 cell free culture (AID 720684)
Conditions: cell-free medium autofluorescence, red 540/590 nm; series mostly up to 91.3 µM; fluorescence, % of Rose Bengal: at the top concentration
In short: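 Auto fluorescence equivalency versus Rose Bengal sodium, red channel Ex/Em 540/590 nm; compounds in cell-free MEM/10% FBS; DMSO vehicle control.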
% is set by controls: 0 for no effect and ±100 for the full control effect.

| Structure (SMILES) | fluorescence, % of Rose Bengal | outcome |
| --- | --- | --- |
| C[N+]1(C)CCCCC1 | 0.0978% | – |
| Cc1ccc(-c2nc3ccc(C)cn3c2CC(=O)N(C)C)cc1 | 0.675% [at 46 µM] | – |
| COc1cc(CCN)cc(OC)c1OC | -0.001% [at 95.7 µM] | – |
| CC(=O)OCC1=C(C(=O)O)N2C(=O)[C@@H](N)[C@H]2SC1 | 0.155% [at 18.6 µM] | – |
| O=P(O)(O)c1ccccc1 | -0.0079% | – |
| Oc1ccc(Cc2ccc(O)cc2)cc1 | 0.0554% | – |
| CN(C)CCc1c[nH]c2cccc(OP(=O)(O)O)c12 | 0.0097% | – |
| CCC1(c2ccccc2)C(=O)N(COC)C(=O)N(COC)C1=O | 0.0062% [at 46 µM] | – |
| CCCCCCCCSC(=O)Oc1cc(Cl)nnc1-c1ccccc1 | 0.0046% | – |
| O=[N+]([O-])CCO | -0.144% [at 95.7 µM] | – |
| BrCc1ccc(Br)cc1 | 0.0021% | – |
| C[C@H](N)C(=O)c1ccccc1 | – | inactive |
| CCc1cc(OC)c(C[C@H](C)N)cc1OC | 0.299% [at 95.7 µM] | – |
| COC(=O)c1ccc(CBr)cc1 | -0.0762% [at 95.7 µM] | – |
| CCN[C@@H](C)Cc1cccc(C(F)(F)F)c1 | -0.013% | – |

Test: qHTS assay to test for compound auto fluorescence at 460 nm (blue) in HepG2 cell free culture (AID 720685)
Conditions: Cell-free culture medium, blue autofluorescence 405/460 nm; series mostly up to 91.3 µM; fluorescence, % of fluorescent control: at the top concentration
In short: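 Cell-free plates of MEM plus 10% FBS received 23 nL compound or DMSO vehicle; blue-channel (405/460 nm) intensity scored against triamterene as reference fluorophore.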

| Structure (SMILES) | fluorescence, % of fluorescent control | outcome |
| --- | --- | --- |
| CCN(CCO)CCO | -0.106% | – |
| C=CCc1cc(OC)c2c(c1)OCO2 | 0.0357% [at 95.7 µM] | – |
| CC(C)(C1CCC(O)CC1)C1CCC(O)CC1 (stereo unspecified) | -0.0283% | – |
| COc1cccc(C=O)c1 | -0.0517% | – |
| C=CC1(C)OC(=O)N(c2cc(Cl)cc(Cl)c2)C1=O (stereo unspecified) | – | inactive |
| CCCC(C)(COC(N)=O)COC(N)=O | – | inactive |
| Cc1cc(OC(=O)N(C)C)nn1C(=O)N(C)C | 0.0405% | – |
| CS(=O)(=O)Cl | 0.0188% [at 95.7 µM] | – |
| NCC1(CC(=O)O)CCCCC1 | 0.0583% [at 18.6 µM] | – |
| COc1ccccc1OC | 0.0939% | – |
| [P]#[In] | -0.0167% | – |
| O=C(Cl)/C=C/C(=O)Cl | -0.203% [at 95.7 µM] | – |
| CCOC(=O)NC(C)(C)Cc1ccc(Cl)cc1 | -0.0018% [at 46 µM] | – |
| O=c1[nH]oc2c1CCNC2 | -0.0087% [at 46 µM] | – |
| O=C(Cl)C(Cl)(Cl)Cl | 0.033% | – |
| N#CN=C1SCCN1Cc1ccc(Cl)nc1 | 0.0366% | – |

| Structure (SMILES) | fluorescence, % of fluorescent control | outcome |
| --- | --- | --- |
| CN(CCO)CCO | 0.106% [at 95.7 µM] | – |
| COC(=O)c1ccccc1CS(=O)(=O)NC(=O)Nc1nc(OC)cc(OC)n1 | 0.0752% | – |
| CCOC1Oc2ccc(OS(C)(=O)=O)cc2C1(C)C (stereo unspecified) | -0.0364% | – |
| C[N+]1(C)CCCCC1 | 0.0328% | – |
| Cc1ccc(-c2nc3ccc(C)cn3c2CC(=O)N(C)C)cc1 | 1.48% [at 46 µM] | – |
| COc1cc(CCN)cc(OC)c1OC | -0.0345% [at 95.7 µM] | – |
| CC(=O)OCC1=C(C(=O)O)N2C(=O)[C@@H](N)[C@H]2SC1 | -0.0695% [at 18.6 µM] | – |
| C=C1CC[C@@]2(O)[C@H]3Cc4ccc(O)c5c4[C@@]2(CCN3CC2CC2)[C@H]1O5 | 0.143% [at 46 µM] | – |
| CCC(C(N)=O)N1CCCC1=O (stereo unspecified) | 0.0714% [at 46 µM] | – |
| CCC1(c2ccccc2)C(=O)N(COC)C(=O)N(COC)C1=O | 0.0404% [at 46 µM] | – |
| CCOP(=S)(OCC)Oc1ccc(Cl)cc1Cl | 0.0184% | – |
| O=[N+]([O-])CCO | -0.0588% [at 95.7 µM] | – |
| C[C@H](N)C(=O)c1ccccc1 | – | inactive |
| COC(=O)c1ccc(CBr)cc1 | 0.191% [at 95.7 µM] | – |
| CCN[C@@H](C)Cc1cccc(C(F)(F)F)c1 | 0.0377% | – |

Reference: PubChem BioAssay (Tox21)
